Among all 47,000 compounds or so, about 330 (0.7%) were called active. No stated cut-off is given here; in the data, active means inhibition above about 30%; inactive means the rest. The list comes from a sample in which actives are over-represented; it also holds similar structures and randomly drawn compounds.
The molecules below were run against OTU domain-containing protein 3 (Homo sapiens) (UniProt Q5T2D3) (assay: inhibitors of human OTUD3 deubiquitinase (AID 1645858)). Conditions: purified OTUD3, Ub-rhodamine fluorescence, 2 h; at 25 µM; hits give high values.
Chain of OTU domain-containing protein 3 (Homo sapiens) (Q5T2D3 whole entry, looked up, the tested form may be a part): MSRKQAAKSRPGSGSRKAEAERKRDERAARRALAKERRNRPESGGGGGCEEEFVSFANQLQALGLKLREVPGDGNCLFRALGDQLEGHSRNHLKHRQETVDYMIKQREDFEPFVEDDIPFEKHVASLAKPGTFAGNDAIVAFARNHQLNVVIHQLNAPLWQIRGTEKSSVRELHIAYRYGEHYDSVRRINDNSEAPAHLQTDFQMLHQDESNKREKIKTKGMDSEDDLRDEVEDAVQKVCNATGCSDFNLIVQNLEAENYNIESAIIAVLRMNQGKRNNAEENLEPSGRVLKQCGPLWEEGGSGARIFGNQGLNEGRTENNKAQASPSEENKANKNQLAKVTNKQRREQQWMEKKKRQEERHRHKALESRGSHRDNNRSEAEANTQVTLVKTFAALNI

SMILES | inhibition
CC(Oc1ccccc1)C(=O)Nc1ccc(-c2cn3cccnc3n2)cc1 (centres undefined) | 4.02% (inactive)
Oc1cccc2nc3c(O)cccc3nc12 | 60.7% (active)
Cc1cc(Cl)ccc1NC(=O)c1ccc(=O)[nH]c1 | -2.31% (inactive)
O=C1C(O)=C(c2ccc(O)c(O)c2)C(=O)C(O)=C1c1ccccc1 | 73.3% (active)
NS(=O)(=O)c1ccc(NS(=O)(=O)c2ccc(NC(=O)c3ccccc3)cc2)cc1 | 4.22% (inactive)
Cc1nc(NC(=O)c2ccc(F)cc2Cl)sc1-c1ccccc1 | -3.32% (inactive)
Cc1ccccc1CNC(=O)c1cn(C)nc1S(=O)(=O)N1CCC(C)CC1 | 1.12% (inactive)
CC(C)c1cc(C2CCCN2C(=O)Cc2ccc(F)cc2)no1 (centres undefined) | 2.85% (inactive)
Clc1ccccc1-c1nc2nc3ccccc3nc2n1CC1CCCO1 (centres undefined) | -16% (inactive)
O=C(Nc1ccc(Cl)c(Cl)c1)C1C2C=CC3(O2)C1C(=O)N(CCCN1CCN(Cc2ccccc2)CC1)C3C(=O)NC1CCCCC1 (centres undefined) | -13.9% (inactive)
CCS(=O)(=O)N1C[C@H]2CN(Cc3ccccc3Cl)C[C@H]2C1 | -1.12% (inactive)
NC(=O)c1ccc(NC(=O)Cc2cc(-c3ccc(Cl)cc3)on2)cc1 | -10.7% (inactive)
O[C@H]1[C@H](NCc2cnc3ccccc3c2)[C@@H](c2cncnc2)C[C@H]1O | -7.7% (inactive)
Cc1ccc(NC(=O)C2CCN(S(=O)(=O)c3cnc[nH]3)CC2)cc1Cl | -2.32% (inactive)
OC1CCC(Nc2nc(CN3CCOCC3)nc3sc4c(c23)CCC4)CC1 (centres undefined) | 1.88% (inactive)
Cc1ccc(Sc2c(C)[nH]n(-c3ccccc3)c2=O)cc1 | 7.8% (inactive)
CCCc1cc(=O)[nH]c2nnc(SCC(=O)N(CC)CC)n12 | -0.85% (inactive)
Cc1cc(C)nc(N(C(=O)C2CC2)c2ccc(OC(F)(F)F)cc2)n1 | -7.68% (inactive)
N#CCCN(C(=O)c1cc2c(s1)-c1ccc(Cl)cc1S(=O)(=O)C2)c1ccccc1 | -4.41% (inactive)
Cc1ccc(NS(=O)(=O)c2ccc3c(c2)NC(=O)CC(=O)N3)cc1F | -1.08% (inactive)
O=C(Nc1nnc(-c2cccc([N+](=O)[O-])c2)o1)C1CCN(S(=O)(=O)c2ccc3c(c2)CCC3)CC1 | 30.3% (active)
O=C(CCc1nnc2ccc(N3CCCC3)nn12)NCc1ccc(F)cc1 | 12% (inactive)
CCN1CCN(c2ccc(-c3nc(-c4ccc(C)cc4)no3)cn2)CC1 | -1.12% (inactive)
O=C(N[C@@H]1C[C@@H](Oc2cccnc2)[C@H](O)[C@H]1N1CCCCC1)c1ccccn1 | -9.39% (inactive)
COc1cc(OC)cc(-c2nnc(NC(=O)c3ccc([N+](=O)[O-])o3)o2)c1 | 40.4% (active)

SMILES | inhibition
COc1cccc(-n2c(=O)c(C(=O)NC(C)c3ccccc3)c(O)c3cccnc32)c1 (centres undefined) | 1.53% (inactive)
Cc1cc(C)n(CCCNS(=O)(=O)c2ccc(C(C)(C)C)cc2)n1 | -3.74% (inactive)
Cc1cc(-c2ccc(S(=O)(=O)Nc3cccc(CN4CCCC4)c3)s2)n[nH]1 | -13.6% (inactive)
CCn1nccc1C1CCCN1C(=O)C12CC3CC(CC(C3)C1)C2 (centres undefined) | -2.13% (inactive)
O=C(NC(C(=O)N1CCCc2ccccc21)c1ccccc1)c1cnccn1 (centres undefined) | 14.1% (inactive)
Cc1cnc2nc3c(cc2c1)CN(S(=O)(=O)c1cc(F)ccc1C)CC3 | -230% (inactive)
O=C(Cn1c(=O)n(Cc2ccc3c(c2)OCO3)c(=O)c2ccccc21)NCc1ccco1 | 0.529% (inactive)
O=C(Cc1c[nH]c2ccccc12)NC1(c2nc(-c3ccncc3)no2)CCCCC1 | -15.9% (inactive)
Clc1ccc(CNC2CCN(Cc3ccccc3)C2)cc1Cl (centres undefined) | 5.2% (inactive)
Clc1ccc(C2NC3=NCN(Cc4ccco4)CN3c3nc4ccccc4n32)cc1 (centres undefined) | 11.6% (inactive)
O=C1CC(C(=O)N2CCC(c3ccc(Nc4ncccn4)cn3)CC2)c2ccccc2N1 (centres undefined) | -7.6% (inactive)
CCc1cc(C(=O)NCc2ccccc2)nc2ccnn12 | -0.736% (inactive)
Cc1cc(C(=O)N2CCCCC2c2[nH]ncc2C)c2c(C)noc2n1 (centres undefined) | 11.6% (inactive)
COCCN(C(=O)CCC(=O)Nc1ccccn1)C(C(=O)NCC1CCCO1)c1ccc(C)cc1 (centres undefined) | 12.3% (inactive)
COc1c(O)c2c(=O)cc(OC)c3c4c(OC)cc(=O)c5c(O)c(OC)c(CC(C)OC(=O)c6ccccc6)c(c(c1CC(C)OC(=O)Oc1ccc(O)cc1)c23)c54 (centres undefined) | -24.8% (inactive)
O=C(CCc1nnc2n(CCc3ccccc3)c(=O)c3ccccc3n12)N1CCOCC1 | 4.98% (inactive)
Cc1cc(C)c2nc3c(cc2c1)CN(Cc1ccco1)C(=O)O3 | 19.2% (inactive)
COc1ccc(Cl)cc1C(=O)NCC(c1ccsc1)N1CCOCC1 (centres undefined) | -5.99% (inactive)
CC1(C)Cc2c(c(-c3ccco3)nc3sc4c(SCCCc5ccccc5)ncnc4c23)CO1 | 33.5% (active)
Cc1ccccc1C(=O)N1CCC2(CC1)c1ncc(-c3cccnc3)n1CCN2C | -6.54% (inactive)
COc1ccc(N2CC(c3nnc(NC(=O)CCc4ccccc4)s3)CC2=O)cc1 (centres undefined) | 17.9% (inactive)
COC(=O)c1ccc(CN(C)C(=O)c2ccc(-c3nnc(-c4ccccc4)o3)cc2)cc1 | -0.482% (inactive)
COc1ccccc1N(CC(=O)N1c2ccccc2CC1C)S(=O)(=O)c1ccc(F)cc1 (centres undefined) | 14% (inactive)
CCn1c(CNC(=O)c2ccco2)nnc1SCC(=O)Nc1cccc(F)c1 | 0.153% (inactive)
C#CCOc1ccc2ccccc2c1CN1CCc2ccccc2C1 | 14.8% (inactive)

SMILES | inhibition
COc1ccc(-c2ocnc2C(=O)NCc2ccc(OC)c(OC)c2)cc1 | -9.98% (inactive)
COc1cc(C2c3[nH]c4ccccc4c3C[C@@H]3C(=O)N(CCC4=CCCCC4)CC(=O)N23)cc(OC)c1OC (some centres undefined) | -46.8% (inactive)
CCNC(=O)CCc1nc2c(C)nn(-c3ccccc3)c2n(CC)c1=O | 9.41% (inactive)
NC(=O)CC[C@H](NC(=O)[C@@H]1CCCN1C(=O)[C@H](Cc1ccccc1)n1c(=O)[nH]c2ccccc2c1=O)C(=O)O | -2.35% (inactive)
CCOC(=O)N1CCN(c2nc3c(c(=O)[nH]c(=O)n3C)n2CCSc2ncccn2)CC1 | 13.2% (inactive)
CCn1c(CNC(=O)c2ccco2)nnc1SCC(=O)Nc1ccc(C)cc1 | 0.297% (inactive)
CSc1ncnc2c1sc1nc(-c3ccccc3)c3c(c12)CC(C)(C)OC3 | 7.31% (inactive)
COc1cccc(NC(=O)C(Sc2cccc(NC(=O)c3ccccc3F)c2)c2ccccc2)c1 (centres undefined) | 15.7% (inactive)
Cc1ccc(S(=O)(=O)c2cn(CC(=O)NC3CCCC3)c3nc(C)ccc3c2=O)cc1 | -8.29% (inactive)
Cc1cc2n(n1)CCCN2C(=O)CCC(=O)N1CCN(c2ccc(F)cc2)CC1 | 7.75% (inactive)
O=C(COc1cccc2ccc(N3CCC(Cc4ccccc4)CC3)nc12)Nc1cccc(F)c1 | 21.8% (inactive)
C[C@@H]1CC[C@H]2C(CN3CCCC(C)(C)C3)C(=O)O[C@]23[C@H]1CC[C@@]1(C)O[C@@H]31 (some centres undefined) | -0.238% (inactive)
COc1ccc(NC(=O)Cn2ncc3cccn3c2=O)cc1 | -2.63% (inactive)
O=C(O)CC1(CC(=O)Nc2ccc(Oc3ccccc3)cc2)CCCC1 | 15.9% (inactive)
COc1ccc(-c2cc(=O)oc3c(C)c(OCc4ccccc4F)ccc23)cc1 | 1.77% (inactive)
COc1ccc(/C=C/C(=O)Nc2ccc3c(c2)OCCO3)cc1Br | -13.2% (inactive)
CCCNC(=O)c1cc(N2CCCC2)n2nccc2n1 | -68.7% (inactive)
Cc1nc(-c2ncc[nH]2)cc(C2CCCCN2S(=O)(=O)N(C)C)n1 (centres undefined) | -4.61% (inactive)
O=c1c(NCCCc2ccccc2)nccn1-c1ccc2c(c1)OCCO2 | -4.73% (inactive)
CCn1c(CN(C)C(=O)Nc2cccc(C)c2)nc2cc(C(=O)N(C)C)ccc21 | 10.5% (inactive)
COc1ccc(N2CC(C(=O)OCC(=O)Nc3ccc(F)cc3)CC2=O)cc1 (centres undefined) | -3.39% (inactive)
COc1cccc(NC(=O)C2Cc3ccccc3N2C(=O)c2ccccc2)c1 (centres undefined) | 12% (inactive)
CC(=O)N1Cc2ccccc2CC2(CCN(Cc3cccnc3)CC2)C1 | 4.03% (inactive)
Cc1ccc(S(=O)(=O)c2cnc3ccccc3c2N2CCC3(CC2)OCCO3)cc1 | 1.24% (inactive)
